Assay [1] in a line: A CellTox Green Cytotoxicity Assay to monitor cytotoxicity in HEK293 cells - 40 hour (AID 1224871). Also: nearly all actives have a fitted effect of over 45% in size. Also: potency is read from the fitted curve at half-maximal effect. In short, it runs like this:
(§1)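 Each value comes from one timepoint of a single continuous run in which HEK293 cells with CellTox Green were exposed to compound for up to 40 h at 37 C, dye fluorescence rising with cell death.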

The nature of assay [2]: qHTS RealTime-Glo MT Cell Viability Assay in HEK293 cells - 16 hour (AID 1224872). Also: nearly all actives have a fitted effect of over 50% in size. Also: potency is read from the fitted curve at half-maximal effect. In short, it runs like this: (§2)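 Reads taken at 0, 8, 16, 24, 32 and 40 h from the same wells. HEK293 cells (600/well) carried RealTime-Glo reagents from seeding, with compound added after a 5 h settle at 37 C.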
A general note: qHTS replaces the single test concentration by a dilution series.

Assay [3] can be described thus: qHTS RealTime-Glo MT Cell Viability Assay in HEK293 cells - 40 hour (AID 1224874). Also: nearly all actives have a fitted effect of over 50% in size. Also: potency is read from the fitted curve at half-maximal effect. As to max response: % is scaled to controls: 0 for no effect and ±100 for the full control effect. As to conditions: RealTime-Glo luminescence; max response: stronger effect = lower value. In short, it runs like this: (§3)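 qHTS format; HEK293 cells with NanoLuc/prosubstrate reagent, 37 C/5% CO2 for 5 h pre-dosing; compounds 23 nL in DMSO; luminescence at each time point reflects viable cells.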

Assay [4] is described as follows: A CellTox Green Cytotoxicity Assay to monitor cytotoxicity in HEK293 cells - 24 hour (AID 1224875). Also: nearly all actives have a fitted effect of over 45% in size. Also: potency is read from the fitted curve at half-maximal effect. In short, it runs like this:
as §1

A short description of assay [5]: A CellTox Green Cytotoxicity Assay to monitor cytotoxicity in HepG2 cells - 16 hour (AID 1224876). Also: nearly all actives have a fitted effect of over 45% in size. Also: potency is read from the fitted curve at half-maximal effect. In short, it runs like this: (§4)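 Continuous culture of HepG2 cells with a membrane-impermeant DNA dye; rising fluorescence marks dead cells. Compound exposure lasted up to 40 h at 37 C, with reads every 8 h from 0 h.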
Assay [6] can be described thus: qHTS RealTime-Glo MT Cell Viability Assay in HepG2 cells - 32 hour (AID 1224877). Also: nearly all actives have a fitted effect of over 55% in size. Also: potency is read from the fitted curve at half-maximal effect. The essentials:
(§5)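 HepG2 suspension premixed with RealTime-Glo reagents is plated at 600 cells per well and left 5 h at 37 C/5% CO2. Compounds in DMSO then go in, and bioluminescence reflecting viable cell number is recorded over 40 h.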

The nature of assay [7]: A CellTox Green Cytotoxicity Assay to monitor cytotoxicity in HepG2 cells - 24 hour (AID 1224878). Also: nearly all actives have a fitted effect of over 45% in size. Also: potency is read from the fitted curve at half-maximal effect. As to Cytotoxicity: % is scaled to controls: 0 for no effect and ±100 for the full control effect. In short, it runs like this: as §4
A short description of assay [8]: A CellTox Green Cytotoxicity Assay to monitor cytotoxicity in HepG2 cells - 40 hour (AID 1224879). Also: nearly all actives have a fitted effect of over 40% in size. Also: potency is read from the fitted curve at half-maximal effect. In short, it runs like this:
as §4

Assay [9] in a line: A CellTox Green Cytotoxicity Assay to monitor cytotoxicity in HEK293 cells - 32 hour (AID 1224881). Also: nearly all actives have a fitted effect of over 40% in size. Also: potency is read from the fitted curve at half-maximal effect. In short, it runs like this:
as §1

Assay [10] in a line: A CellTox Green Cytotoxicity Assay to monitor cytotoxicity in HepG2 cells - 0 hour (AID 1224882). Also: nearly all actives have a fitted effect of over 35% in size. Also: potency is read from the fitted curve at half-maximal effect. As to Cytotoxicity: % is scaled to controls: 0 for no effect and ±100 for the full control effect. In short, it runs like this:
as §4

Assay [11] is described as follows: A CellTox Green Cytotoxicity Assay to monitor cytotoxicity in HepG2 cells - 32 hour (AID 1224883). Also: nearly all actives have a fitted effect of over 50% in size. Also: potency is read from the fitted curve at half-maximal effect. The essentials:
as §4

Assay [12] in a line: A CellTox Green Cytotoxicity Assay to monitor cytotoxicity in HEK293 cells - 8 hour (AID 1224884). Also: nearly all actives have a fitted effect of over 35% in size. Also: potency is read from the fitted curve at half-maximal effect. In short, it runs like this:
as §1

A short description of assay [13]: qHTS RealTime-Glo MT Cell Viability Assay in HepG2 cells - 16 hour (AID 1224885). Also: nearly all actives have a fitted effect of over 50% in size. Also: potency is read from the fitted curve at half-maximal effect. The essentials:
as §5

Assay [14] in a line: qHTS RealTime-Glo MT Cell Viability Assay in HEK293 cells - 24 hour (AID 1224886). Also: nearly all actives have a fitted effect of over 50% in size. Also: potency is read from the fitted curve at half-maximal effect. The essentials: as §2
Assay [15] can be described thus: qHTS RealTime-Glo MT Cell Viability Assay in HEK293 cells - 8 hour (AID 1224887). Also: nearly all actives have a fitted effect of over 50% in size. Also: potency is read from the fitted curve at half-maximal effect. In short, it runs like this: as §3
Assay [16] in a line: A CellTox Green Cytotoxicity Assay to monitor cytotoxicity in HEK293 cells - 16 hour (AID 1224888). Also: nearly all actives have a fitted effect of over 35% in size. Also: potency is read from the fitted curve at half-maximal effect. The essentials: as §1
A short description of assay [17]: qHTS RealTime-Glo MT Cell Viability Assay in HepG2 cells - 0 hour (AID 1224889). The essentials:
as §5

Assay [18] is described as follows: A CellTox Green Cytotoxicity Assay to monitor cytotoxicity in HepG2 cells - 8 hour (AID 1224890). Also: nearly all actives have a fitted effect of over 45% in size. Also: potency is read from the fitted curve at half-maximal effect. The essentials:
as §4

Assay [19] is described as follows: qHTS RealTime-Glo MT Cell Viability Assay in HEK293 cells - 0 hour (AID 1224880). The essentials:
as §3

Assay [20] is described as follows: qHTS RealTime-Glo MT Cell Viability Assay in HepG2 cells - 8 hour (AID 1224873). Also: potency is read from the fitted curve at half-maximal effect; nearly all actives have a fitted effect of over 55% in size. The essentials: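 HepG2 cells mixed with RealTime-Glo MT reagents (NanoLuc plus cell-permeant prosubstrate) were seeded at 600 cells/well, incubated 5 h at 37 C/5% CO2, then pinned with compounds in DMSO; nonlytic luminescence tracked viability during 40 h treatment.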

Where “and” joins values, the source holds several entries; their conditions need not be identical. Identical values can stand only once. Results filed as inconclusive are left out. The source holds several records for some structures; these can differ, active in one and inactive in another. Calls of active or inactive are those of the source. Calls follow the shape of the dose curve; as a rule, active = well fitted curve in the direction sought with a large enough effect in the repeat runs; inconclusive = weak or mixed curves; inactive = no such curve, though single readings can be large; an effect the other way counts as inactive or inconclusive.

As to `CCCCCCCCCCCC(=O)NCCCN(C)C`, the Potency is 49 µM (active) in assay [1]; 49 µM (active) in assay [2]; 34.7 µM (active) in [3]; 54.9 µM (active) in assay [4]; 43.6 µM (active) in assay [5]; 38.9 µM (active) in assay [6]. Besides, the Potency in [7] is 34.7 µM (active); in assay [8], 30.9 µM (active); in assay [9] it was 54.9 µM (active); in assay [11] it was 24.5 µM (active); in assay [12], 54.9 µM (active); in [13], 49 µM (active). The Potency in assay [14] was 43.6 µM (active); in assay [15], 49 µM (active); in assay [16], 54.9 µM (active); in assay [18], 54.9 µM (active). For the same compound, the Potency result in assay [10] and in assay [17] was “inactive” in each case.

As to `Nc1c2ccccc2nc2ccccc12`, the Potency was 24.2 µM (active) in assay [1]; 19.2 µM (active) in assay [2]; 4.83 µM (active) and 2.39 µM (active) in assay [3]; “inactive and 13.4 µM (active)” in assay [5]; 24.2 µM (active) and 10.7 µM (active) in assay [6]; 10.7 µM (active) in [7]. Further, the Potency in [8] is 10.8 µM (active) and 10.7 µM (active); in assay [9], 43.1 µM (active); in [11], 12.1 µM (active) and 10.7 µM (active); in assay [14], 7.66 µM (active) and 21.3 µM (active). In addition, the Potency entry in assay [19], in [10], in assay [16], in [17] and in [18] was “inactive” throughout.

As to `Cc1cc(N)c(S(=O)(=O)O)cc1Cl`, the Potency result in [1], in assay [2], in [4], in [5], in assay [6] and in [7] was “inactive” throughout. Besides, the Potency entry in assay [8], in assay [19], in [9], in assay [10], in [11] and in assay [12] was “inactive” in each case. Moreover, the Potency result in assay [13], in assay [14], in assay [15], in [16], in assay [17] and in assay [18] was “inactive” in each case. Also, in assay [3], the max response is 1.42% (inactive).

Regarding `C=CC(=O)OCC(CO)(COC(=O)C=C)COC(=O)C=C`, the Potency in assay [1] was 2.76 µM (active) and 9.77 µM (active); in assay [2] it was 5.51 µM (active); in assay [3], 3.48 µM (active); in [4] it was 43.6 µM (active); in assay [6], 12.3 µM (active) and 17.4 µM (active); in assay [7], 9.81 µM (active). For the same compound, the Potency was 11 µM (active) and 24.5 µM (active) in assay [8]; 15.5 µM (active) in [9]; 9.81 µM (active) in assay [11]; 13.9 µM (active) and 11 µM (active) in assay [13]; 4.91 µM (active) in assay [14]; 6.19 µM (active) and inactive in assay [15]. Also, the Potency entry in assay [5], in assay [19], in assay [10], in assay [12], in assay [16] and in assay [17] was “inactive” in each case. The Potency entry in [18] was “inactive”.

As for `CC1=C(/C=C/C(C)=C/C=C/C(C)=C/C=O)C(C)(C)CCC1`, the Potency in assay [1] is 38.7 µM (active); in assay [2], 19.4 µM (active); in [3], 19.4 µM (active); in [4], 38.7 µM (active); in [7], 54.6 µM (active); in [8], 48.7 µM (active). Moreover, the Potency is 38.7 µM (active) in [9]; 48.7 µM (active) in [11]; 48.7 µM (active) in [12]; 48.7 µM (active) in assay [13]; 17.3 µM (active) in assay [14]; 43.4 µM (active) in [16]. Also, the Potency entry in [19], in assay [10] and in [17] was “inactive” throughout.

`CCCCCCCC[N+](CCCCCCCC)(CCCCCCCC)CCCCCCCC`: the Potency was 19.5 µM (active) in assay [1]; 7.75 µM (active) in [2]; 2.18 µM (active) in [3]; 15.5 µM (active) in assay [4]; 24.5 µM (active) in [5]; 24.5 µM (active) in assay [6]. Moreover, the Potency in assay [7] is 19.5 µM (active); in assay [8], 24.5 µM (active); in [9], 15.5 µM (active); in assay [11] it was 21.8 µM (active); in [12] it was 24.5 µM (active); in assay [13] it was 24.5 µM (active). Further, the Potency in assay [14] was 6.15 µM (active); in assay [15] it was 12.3 µM (active); in assay [16], 21.8 µM (active); in assay [18] it was 34.6 µM (active). Moreover, the Potency entry in [10] was “inactive”.

On to `O=S1(=O)CC(Cl)(Cl)C(Cl)(Cl)C1`, for which the Potency is 1.95 µM (active) in [1]; 4.9 µM (active) in [2]; 8.71 µM (active) in [20]; 11 µM (active) in [5]; 6.16 µM (active) in assay [6]; 9.77 µM (active) in assay [7]. Also, the Potency is 6.92 µM (active) in assay [8]; 7.76 µM (active) in assay [11]; 6.92 µM (active) in [13]; 12.3 µM (active) in [15]; 13.8 µM (active) in assay [18]. Besides, the Potency entry in [19], in [10] and in assay [17] was “inactive” in each case.

Consider `[Cl][Bi]([Cl])([c]1ccccc1)([c]1ccccc1)[c]1ccccc1`, for which the Potency in assay [1] is 24.4 µM (active); in [2], 4.87 µM (active); in assay [3], 1.94 µM (active); in [4], 27.4 µM (active); in [5] it was 10.9 µM (active); in assay [6], 6.88 µM (active). Besides, the Potency in assay [7] was 7.71 µM (active); in assay [8], 4.87 µM (active); in assay [9], 24.4 µM (active); in assay [11], 6.13 µM (active); in [12], 43.4 µM (active); in assay [13], 7.71 µM (active). The Potency in assay [14] was 3.07 µM (active); in assay [15], 21.7 µM (active); in [18] it was 15.4 µM (active). Further, the Potency entry in assay [10] is “inactive”.

In the case of `CCN(CC)CCCC(C)Nc1c2ccc(Cl)cc2nc2ccc(OC)cc12` (stereo not given), the Potency in assay [1] was 6.01 µM (active); in [2], 4.25 µM (active); in [3], 3.01 µM (active); in assay [4] it was 10.7 µM (active); in assay [6], 6.01 µM (active); in [7], 9.52 µM (active). Further, the Potency in assay [8] is 6.01 µM (active); in assay [10], 21.3 µM (active); in [11] it was 6.74 µM (active); in assay [13] it was 9.52 µM (active); in assay [14], 4.25 µM (active); in [15], 5.35 µM (active). Also, the values for the Potency in assay [16] and in [18] were 23.9 µM (active) and 16.9 µM (active), respectively. The Potency result in assay [19] and in assay [17] was “inactive” throughout.

For `O=C(Oc1ccccc1)c1ccccc1C(=O)Oc1ccccc1`, the Potency result in assay [1], in assay [2], in assay [4], in assay [5], in assay [6] and in assay [7] was “inactive” each time. For the same compound, the Potency entry in assay [8], in assay [19], in [10], in assay [11], in [12] and in assay [14] was “inactive” each time. Besides, the Potency result in assay [15], in assay [16] and in [18] was “inactive” throughout. In addition, the max response in [3] was -2.84% (inactive).

The values are drawn from PubChem BioAssay (Tox21).
